Assay results: PubChem BioAssay AID504847 (National Center for Advancing Translational Sciences (NCATS), 2011)
Out of some 400,000 compounds screened, about 3,700 (0.93%) were called active. Another 3% or so got no clear call; they are omitted. Calls follow the shape of the dose curve; as a rule, active = well fitted inhibition curve with a large enough effect; inconclusive = small, poorly fitted or top-dose-only effect, or another doubt; inactive = no such curve, though single readings can be large or run the other way. What follows is part of a selection rich in actives, with near analogues and random picks from the rest.

Target: Vitamin D3 receptor (Homo sapiens) (UniProt P11473)
Sequence (P11473 whole entry, looked up): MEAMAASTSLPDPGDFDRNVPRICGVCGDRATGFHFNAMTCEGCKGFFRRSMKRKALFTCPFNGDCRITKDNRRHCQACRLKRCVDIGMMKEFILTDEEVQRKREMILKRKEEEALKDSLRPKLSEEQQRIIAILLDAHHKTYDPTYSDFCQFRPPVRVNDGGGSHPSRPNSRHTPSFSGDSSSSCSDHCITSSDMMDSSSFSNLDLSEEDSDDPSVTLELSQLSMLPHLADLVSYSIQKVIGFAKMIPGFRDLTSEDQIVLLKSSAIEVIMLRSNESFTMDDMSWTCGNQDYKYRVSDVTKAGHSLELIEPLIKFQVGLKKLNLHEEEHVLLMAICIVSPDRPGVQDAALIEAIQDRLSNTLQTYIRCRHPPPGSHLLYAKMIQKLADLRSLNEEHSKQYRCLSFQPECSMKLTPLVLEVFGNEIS
Assay: Inhibitors of the vitamin D receptor (VDR): qHTS
Settings: VDR-SRC2-3 peptide fluorescence polarization, 2 h; max response, negative = inhibition: stronger effect = lower value
Source text: The vitamin D receptor (VDR) is a ligand-activated transcription factor and is partially responsible for the regulation of the endocrine system. This includes the transcriptional regulation of genes involved in the production of the parathyroid hormone (PTH) and the regulation of the blood calcium level. High levels of PHT can cause hypercalcemia in the case of primary and tertiary hyperparathyroidism. The VDR-mediated gene regulation, activated by its ligand 1,25-dihydroxyvitamin D3 (1,25-(OH)2D3), is governed by the recruitment of coactivators. Our hypothesis is that small molecules, with the ability to inhibit the interaction between VDR and certain coactivators, are able to selectively modulate VDR-mediated transcription. Our long term objective is the application these VDR-coactivator inhibitors to study the role of VDR-coactivator binding for specific VDR regulated genes. Ultimately, these molecules can be developed into new treatments for hypercalcemic hyperparathyroidism. No small molecule or non-peptide inhibitors are known for the VDR-coactivator interaction.
In a collaboration between the University of Wisconsin, Milwaukee and the NIH Chemical Genomics Center (NCGC) a HTS-compatible enzymatic assay was developed. The assay uses fluorescence polarization as its read-out to measure the inhibition between VDR and coregulator peptide SRC2-3 exerted by small molecules. This assay was used to screen the NIH Molecular Libraries Small Molecule Repository (MLSMR).
NIH Chemical Genomics Center [NCGC]
NIH Molecular Libraries Probe Centers Network [MLPCN]
Assay Submitter (PI): Alexander Arnold, University of Wilwaukee
Both solutions are kept at 4 deg C and protected from light and dispensed using a Kalypsys dispenser. Then 23nl of compounds and controls are added with Kalypsys pintool. […] Plate is centrifuged at 1000 RPM for 15 seconds to remove any residual bubbles. The plate is then incubate at ambient room temperature for 2 hours.
% is scaled to controls: 0 for no effect and ±100 for the full control effect; potency is read from the fitted curve at half-maximal effect.

Max response, negative = inhibition, inactive:
CC1(C)CCc2cc(S(=O)(=O)N3CCN(c4nc(-c5cccs5)nc5ccccc45)CC3)ccc2O1 -7.78%
CCc1ccc(NC(=O)c2cc(S(=O)(=O)N3CCCC(C)C3)cn2C)cc1 (configuration not stated) 9.47%
CC(=O)c1ccccc1NC(=O)C1CC(=O)N(c2ccc3c(c2)OCCO3)C1 (configuration not stated) 0.279%
COc1ccc(NC(=O)CSc2nc3ncccc3[nH]2)c(OC)c1 22.9%
COc1cc(/C=N/O)cc(Br)c1OCc1cccc(Cl)c1 4.44%
CC(C)Cn1c(=O)c2ccccc2n2c(-c3cccc(Cl)c3)nnc12 21.6%
N#Cc1c(-c2ccc(F)cc2)nc(-c2ccccc2)[nH]c1=O 13.1%
O=S(=O)(c1ccccc1)c1nc(-c2ccc(Cl)cc2Cl)oc1N1CCCCC1 1.4%
CCOCCCNC(=O)c1cn(CC)c2ccc(S(=O)(=O)N3CCc4ccccc4C3)cc2c1=O -6.66%
O=C(Cn1nc(C(F)(F)F)c2c1CCCC2)Nc1ccc(Cl)cc1 4.81%
Cc1cccc(OCCSc2nc3ccc(NC(=O)COc4ccccc4C)cc3s2)c1 4.41%
Cc1ccc(C(=O)Nc2ccc(OCc3cc(=O)n4c(C)csc4n3)cc2)cc1 -1.83%
CCOC(=O)c1c(C)[nH]c(CCC(=O)Nc2ccc(OC)c(OC)c2)c1C -6.79%
O=C(c1cccc(F)c1)N1CCC2(CCCN(Cc3ccncc3)C2)CC1 -10.4%
CC1CCN(c2nc3ccc(C(=O)N4CCN(c5ccccc5)CC4)cc3s2)CC1 19.1%
COc1ccc(CCNC(=O)CCCCn2c(=O)c3ccccc3n(Cc3ccccc3)c2=O)cc1OC -5.56%
CCN(CC)C(=O)CSc1nc2cc3c(cc2c(=O)n1CCCC(=O)NCc1ccc2c(c1)OCO2)OCO3 4.85%
O=C(CSc1nccn1C1CCCC1)Nc1cc(C(F)(F)F)ccc1Cl 24.3%
COc1ccc2ncc3c(-c4ccc(C)c(C)c4)nn(CC(=O)NC4CCCC4)c3c2c1 5.23%
COc1ccc(CCC(=O)NCc2ccc3c(c2)CCN3C(=O)c2ccc(F)cc2)cc1 1.51%
O=C1NC(c2ccc(-c3ccccc3[N+](=O)[O-])o2)C(C(=O)c2ccc(Cl)cc2)C(O)(C(F)(F)F)N1 (configuration not stated) -20.1%
CC1CCN(C(=S)c2cccc(O)c2)CC1 -26.6%
COc1ccc(-c2nc(Cn3c(=O)cc(C)c4c(C)nn(-c5ccccc5)c43)c(C)o2)c(OC)c1 3.2%
COc1ccc(NC(=O)c2cc3cc(C)ccc3n2C)cc1 8.19%
Cc1ccc(-c2cnc(NCc3ccc(C(C)C)cc3)n2C)cc1 -12.2%
CSc1nc(N(C)NC(=O)c2cccc(C)c2)c2ccccc2n1 6.12%
CCOC(=O)c1c(NC(=O)c2ccc(S(=O)(=O)N(CC)CC)cc2)sc2c1CCCCC2 -15.3%
O=C(CCN1CCN(C/C=C/c2ccccc2)CC1)Nc1ccccc1Cl -1.78%
CCc1ccc(NC(=O)C2CCCN2S(=O)(=O)c2ccc3nc(-c4ccccc4)[nH]c3c2)cc1 (configuration not stated) 14.5%
CCN(CC)CCNC(=O)Cn1ncc2c3ccccc3n(Cc3ccccc3C)c2c1=O 13.4%
Cc1ccc2ccc3c(c2n1)NS(=O)(=O)c1ccccc1-3 -4.3%
CN1C(=O)CN2CCc3ccccc3C2c2cc(Cl)ccc21 (configuration not stated) -10.7%
C[C@@H]1C[C@H]2[C@@H]3C[C@H](F)C4=CC(=O)C=C[C@@]4(C)[C@]3(F)[C@H](O)C[C@]2(C)[C@@]1(O)C(=O)CO -2.08%
Nc1ncnc2c1c(I)cn2[C@@H]1C[C@H](N)[C@@H](O)[C@H]1O -8.19%
Cc1ccc(C)c(Nc2nnc(-c3ccc(C)c(S(=O)(=O)N4CCCCC4)c3)c3ccccc23)c1 2.71%
COc1ccc(NS(=O)(=O)c2ccc(N3CCOCC3)c(NC(=O)/C=C/C(=O)O)c2)cc1 1.49%
O=c1[nH]c(CSc2ncc(-c3ccc(F)cc3)n2Cc2ccco2)nc2ccccc12 7.47%
CC1CCc2noc(NC(=O)c3ccc([N+](=O)[O-])cc3)c2C1 (configuration not stated) 20%
CC(C)[C@@H](NC(=O)OC(C)(C)C)C(=O)NCC1CCC(C(=O)N[C@@H](Cc2ccccc2)C(=O)O)CC1 (some centres not stated) -5.18%
COc1cc(C(=O)N2CCN(C(=O)COc3cccc(C)c3)CC2)cc(OC)c1OC -6.68%
O=c1cc2nc(-c3ccccc3)nc(SCCOc3ccc(Cl)cc3)n2[nH]1 11.1%
O=c1cc(O)c(-c2cccc(C(F)(F)F)c2)c(Cl)[nH]1 13.8%
COc1ccc(-c2nc3scc(CCNS(=O)(=O)c4cc(F)ccc4OC)n3n2)cc1OC 0.564%
CNC(=O)c1csc(-c2ccccc2)n1 4.33%
CCC(CO)Oc1cc(NC(=O)c2ccc(Cl)cc2)c2ncn(C(C)C)c2c1 (configuration not stated) -27.1%
COC(=O)c1cc(NC(=O)CCc2c(C)nc3c4c(C)cc(C)nc4nn3c2C)cc(C(=O)OC)c1 -12%
CC(=O)/C(C)=N\O -2.4%

Potency, active:
Oc1c(C=Nc2cccc3nsnc23)ccc2ccccc12 79.4 µM
COCCNC(=S)Nc1cc(S(=O)(=O)N2CCOCC2)ccc1N1CCCCC1 35.5 µM
CSc1ccccc1C(=O)Nc1cccc(C(C)=O)c1 39.8 µM
COc1cc(/C=C2/C(=O)NN(c3cccc(Cl)c3)C2=O)cc(Br)c1O 22.4 µM
O=C(Oc1ccccc1C(=S)N1CCCCC1)c1cc([N+](=O)[O-])cc([N+](=O)[O-])c1 89.1 µM
Cc1nc([N+](=O)[O-])nn1C12CC3CC(CC(Br)(C3)C1)C2 20 µM
O=[N+]([O-])c1c(NCCO)cc(Sc2nc3ccccc3s2)c2nonc12 14.1 µM
COC(=O)c1sc(=S)n(-c2ccccc2)c1N 79.4 µM
Cc1ccc(-c2nc3ccccn3c2Nc2c(C)cccc2C)o1 79.4 µM
CCOc1ccc(N(Cc2ccccc2)C(=O)c2nc(S(C)(=O)=O)ncc2Cl)cc1 12.6 µM
